{"source": "PubChem BioAssay (NCATS)", "note": "Records with an inconclusive call do not appear. Values without a mark were called inactive. Activity calls are given as the source filed them. Calls come from the whole dose curve; as a rule, active = well fitted inhibition curve with a large enough effect; inconclusive = small, poorly fitted or top-dose-only effect; inactive = flat fitted curve, though single readings scatter. Where a SMILES comes first, the peptide text is derived from it. % is set by controls: 0 for no effect and ±100 for the full control effect."}
{"biological_target": "Phospholipid hydroperoxide glutathione peroxidase GPX4 (Homo sapiens) (UniProt P36969)", "sequence (P36969 whole entry, looked up)": "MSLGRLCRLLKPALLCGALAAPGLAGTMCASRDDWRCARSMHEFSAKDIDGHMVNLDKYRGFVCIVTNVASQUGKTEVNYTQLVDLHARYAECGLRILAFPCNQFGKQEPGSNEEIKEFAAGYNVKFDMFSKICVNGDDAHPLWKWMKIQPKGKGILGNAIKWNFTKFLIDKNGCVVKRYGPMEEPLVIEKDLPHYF", "assay": "Primary qHTS Assay for Inhibitors of Recombinant Selenoprotein Glutathione Peroxidase 4 (GPX4) (AID 1845192); note: nearly all actives have a fitted effect of over 65% in size", "conditions": "recombinant GPX4, GR-coupled NADPH fluorescence, 15 min; series mostly up to 27.8 µM; activity change, negative = inhibition: at the top concentration", "outline": "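GR-coupled readout: 100 nM GR, 1 mM GSH, 0.5 mM NADPH; NADPH fluorescence (ex 340/em 450 nm) read at t=0 and after 15 min RT. GPX4 200 nM, preincubated 30 min with compound; substrate 0.5 mM CHP.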"}
{"smiles": "Cc1[nH]c2ccccc2c1CC(=O)N[C@@H](Cc1ccccc1)C(=O)N(C)c1ccccc1", "activity change, negative = inhibition": "-15.4% [at 50 µM]"}
{"smiles": "CC1(C)C=Cc2c(ccc3c2[N+]([O-])=C2C3(O)CC34NC(=O)C5(CCCN5C3=O)CC4C2(C)C)O1", "note": "(stereo not given)", "activity change, negative = inhibition": "-5.47%"}
{"smiles": "COc1cc2c(c(OC)c1O)C(c1ccc(O)cc1)C1C(=O)OC3C(COC(=O)C1=C2)OC(CO)(OC1OC(COC(=O)/C=C/c2ccc(OC4OC(C)C(O)C(O)C4O)cc2)C(O)C(O)C1O)C3O", "note": "(stereo not given)", "activity change, negative = inhibition": "-10.6% [at 15.3 µM]"}
{"smiles": "C#CCCCn1cc(-c2cccc3c2N[C@@H](C)CC(=O)N3)cn1", "activity change, negative = inhibition": "4.46% [at 50 µM]"}
{"smiles": "C=C[C@H]1[C@H](O[C@@H]2O[C@H](CO)[C@@H](O)[C@H](O)[C@H]2O)OC=C2C(=O)N3Cc4c([nH]c5ccccc5c4=O)[C@@H]3C[C@H]21", "activity change, negative = inhibition": "-19%"}
{"smiles": "C/C(=C\\CCC1(C)C2CC3C(C2)C31C)C(=O)O", "note": "(stereo not given)", "activity change, negative = inhibition": "0.122% [at 50 µM]"}
{"smiles": "c1ccc2c(Nc3nnc(-c4ccncc4)s3)cccc2c1", "activity change, negative = inhibition": "-14.6% [at 50 µM]"}
{"smiles": "C/C(=C\\C1CCC(C)C2CCC3(C)OC123)C(=O)O", "note": "(stereo not given)", "activity change, negative = inhibition": "-7.8% [at 50 µM]"}
{"smiles": "COC(=O)C1=CO[C@@H](O[C@@H]2O[C@H](CO)[C@@H](O)[C@H](O)[C@H]2O)[C@@H]2C(C)CC(=O)[C@]12O", "note": "(stereo not given in full)", "activity change, negative = inhibition": "-0.691%"}
{"smiles": "CC1=C[C@@H]2[C@H]3[C@@H]4O[C@@](C)(CC[C@H]4O)[C@H]3CC(=O)[C@]23C(=O)N[C@@H](CC(C)C)[C@@H]3[C@@H]1C", "activity change, negative = inhibition": "-8.88%"}
{"smiles": "C[C@@H]1O[C@@H](O[C@H]2[C@H](O)[C@@H](O)[C@H](OC[C@H]3O[C@@H](OC(=O)[C@]45CCC(C)(C)C[C@H]4C4=CCC6[C@@]7(C)C[C@@H](O)[C@H](O)[C@@](C)(CO)C7[C@H](O)C[C@@]6(C)[C@]4(C)CC5)[C@H](O)[C@@H](O)[C@@H]3O)O[C@@H]2CO)[C@H](O)[C@H](O)[C@H]1O", "note": "(stereo not given in full)", "activity change, negative = inhibition": "-1.06% [at 15.3 µM]"}
{"smiles": "C[C@H]1[C@H](C)CC[C@]2(C(=O)O)CC[C@]3(C(=O)O)C(=CCC4[C@@]5(C)CC[C@H](O[C@@H]6O[C@@H](C)[C@H](O)[C@@H](O)[C@H]6O)C(C)(C)C5CC[C@]43C)[C@H]12", "note": "(stereo not given in full)", "outcome": "inactive [at 15.3 µM]"}
{"smiles": "O=C(O)C(Cc1ccccc1)NC(=O)C1CCCN1", "note": "(stereo not drawn) (H-Pro-Phe-OH; configuration not given here)", "activity change, negative = inhibition": "2.31% [at 50 µM]"}
{"smiles": "CC(C)CC(=O)NCCn1cc(C(=O)O)c(=O)cc1C(O)c1ccccc1", "note": "(stereo not given)", "activity change, negative = inhibition": "-10.5%"}
{"smiles": "CC(=O)O[C@@H]1C(=O)C(C)=C(CCC(C)CC(=O)O)[C@@]2(C)CCCC(C)(C)C12", "note": "(stereo not given in full)", "activity change, negative = inhibition": "-4.94%"}
{"smiles": "O=C(O)/C=C/c1ccc(O[C@@H]2O[C@H](CO)[C@@H](O)[C@H](O)[C@H]2O)cc1", "activity change, negative = inhibition": "0.739%"}
{"smiles": "COc1c2cc(c(O)c1OC)CCCCC(O)CCc1ccc(O)c-2c1", "note": "(stereo not given)", "activity change, negative = inhibition": "-7.47%"}
{"smiles": "OC[C@H]1O[C@@H](OC[C@H]2O[C@@H](OCc3ccccc3)[C@H](O)[C@@H](O)[C@@H]2O)[C@H](O)[C@@H](O)[C@@H]1O", "outcome": "inactive"}
{"smiles": "CC/C=C/C(O)C(O)C1=C(C)C(=O)C2(O1)C(=O)NC(OC)(C(=O)c1ccccc1)C2O", "note": "(stereo not given)", "activity change, negative = inhibition": "-24.7%"}
{"smiles": "Cc1occc(=O)c1O[C@@H]1O[C@H](CO[C@@H]2OC[C@](O)(CO)[C@H]2O)[C@@H](O)[C@H](O)[C@H]1O", "activity change, negative = inhibition": "-2%"}
{"smiles": "COc1ccc(C2OCC3C(c4cc(OC)c5c(c4)OCO5)OCC23)cc1OC", "note": "(stereo not given)", "activity change, negative = inhibition": "-6.43%"}
{"smiles": "C[C@]1(OC(=O)/C=C/c2ccc(O)cc2)C[C@@H](O)[C@]2(O)C=CO[C@@H](O[C@@H]3O[C@H](CO)[C@@H](O)[C@H](O)[C@H]3O)C12", "note": "(stereo not given in full)", "activity change, negative = inhibition": "-4.79%"}
{"smiles": "CC(=O)N[C@H]1[C@H](O[C@H]2CC[C@]3(C)C4CC=C5[C@@H]6CC(C)(C)CC[C@]6(C(=O)O)[C@H](O)C[C@@]5(C)[C@]4(C)CC[C@H]3C2(C)C)O[C@H](CO)[C@@H](O)[C@@H]1O", "note": "(stereo not given in full)", "activity change, negative = inhibition": "-4.96% [at 15.3 µM]"}
{"smiles": "COc1cc(C(C)=O)ccc1O[C@@H]1O[C@H](CO)[C@@H](O)[C@H](O)[C@H]1O", "activity change, negative = inhibition": "-1.29%"}
{"smiles": "CCCCC(=O)N1c2ccccc2NC2=C(C(=O)CCC2)C1c1ccccc1Cl", "note": "(stereo not given)", "activity change, negative = inhibition": "3.86% [at 50 µM]"}
{"smiles": "CC(=O)/C=C/C1(O)C(C)CC(O[C@@H]2O[C@H](CO)[C@@H](O)[C@H](O)[C@H]2O)CC1(C)C", "note": "(stereo not given in full)", "outcome": "inactive"}
{"smiles": "CCC1OC(=O)C(C)CC(C)C(=O)/C(C)=C/C(C)C(=O)/C=C/C1(C)O", "note": "(stereo not given)", "activity change, negative = inhibition": "-4.96%"}
{"smiles": "COc1cc(C)c(C(=O)O[C@@H]2[C@H](O)[C@@H](CO)O[C@H]2n2ccc(=O)[nH]c2=O)c(OC)c1", "outcome": "inactive"}
{"smiles": "C/C=C1/CC2C(=O)Nc3cc(O)c(OC)cc3C(=O)N2C1", "note": "(stereo not given)", "activity change, negative = inhibition": "4.97%"}
{"smiles": "COc1ccc(O[C@@H]2O[C@H](CO)[C@@H](O)[C@H](O)[C@H]2O)cc1OC", "activity change, negative = inhibition": "2.68%"}
